# Compound activity (PubChem BioAssay)
# Rows were chosen to be rich in hits. Some 3% of all compounds tested hit in one or more screens of this group.
# Vif imaging – HIV Vif inhibition. HEK293T cells, Vif self-association by quenched fluorescence, imaging, 24 h. inhibition, % at 7.49 µM. actives 0.35% (n = 340,000). AID 602346; in the data active means inhibition above about 50%, passing the limit was not always enough
# esBAF inh – SWI/SNF esBAF complex inhibition; reporter increase, % at 12.5 µM; AID 602393; mouse ES cells, Bmi1-luciferase knock-in reporter, 24 h; 100% = twice the neutral-well signal; actives 2% (n = 350,000); in the data active means activation above about 40%;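 further: 0% = median of the plate's neutral control wells and 100% = double that signal; a rise in the Bmi1 reporter signal indicates esBAF inhibition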
# MITF act – increases MITF-driven TRPM1 promoter luciferase signal. SK-MEL-5 TRPM1-promoter luciferase, 24 h; % of positive control, neutral wells = 0. activation, % at 12.5 µM. actives 0.75% (n = 300,000). AID 588334;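 active means mean activation of at least 80% with every replicate also reaching 80%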;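 further: 0% = neutral control wells and 100% = parthenolide positive control wells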
# PfHsp90 set2 – inhibits growth of yeast expressing Plasmodium falciparum Hsp90; actives 0.32% (n = 310,000); inhibition, % at 9.4 µM; S. cerevisiae expressing PfHsp90, BacTiter-Glo ATP, 48 h; yeast lacking PDR1 and PDR3 efflux regulators;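 active means every replicate shows inhibition above about 80%, whatever the replicate mean, limit read from the data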;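 further: 0% = DMSO neutral controls and 100% = 20 µM radicicol positive controls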
# Wnt bcat act – activators of Wnt/beta-catenin signaling. Wnt/beta-catenin reporter cell assay, activator, plate reader. activation, % at 9.35 µM. actives 1.2% (n = 300,000). AID 743398; in the data active means activation above about 30%, passing the limit was not always enough;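 further: 0% = neutral control wells and 100% = positive control wells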
# Glyco luc inh – blocks N-linked glycosylation in D54 reporter cells; D54 ERlucT glycosylation luciferase reporter, 24 h; percent of 100 nM tunicamycin response; reporter increase, % at 12.5 µM; actives 0.23% (n = 360,000); AID 588692;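 active means mean luciferase reporter signal, scaled so untreated is 0 and the glycosylation-blocking control 100, at or above a set limit in every replicate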;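 further: luciferase carries N-glycosylation sites so blocking glycosylation raises the light; 0% = median of neutral control wells and 100% = median of 100 nM tunicamycin wells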
# Numbers without * were called inactive; ? = inconclusive; . = not tested or not shown.
SMILES,Vif imaging,esBAF inh,MITF act,PfHsp90 set2,Wnt bcat act,Glyco luc inh
CCN1/C(=C\C=C(C(C)=O)C(C)=O)Sc2ccccc21,5,.,30,30,-2,3
COc1ccccc1CNC(=O)CSc1ccc(-c2ccncc2)nn1,2,.,0,8,2,-1
C[n+]1c(/C=C/c2ccc3c(c2)OCO3)ccc2ccccc21,-4,.,4,-20,-2,-10
C/C(=N/NC(=O)c1ccco1)c1ccc(NC(=O)c2ccc(F)cc2)cc1,.,89*,54,-33,48*,-4
Cc1cc(C(=O)Nc2ccccc2N2CCOCC2)no1,-2,10,.,-9,-2,0
CC(=O)N1N=C(c2ccc(Cl)cc2)OC1c1ccc(C(C)C)cc1 (stereo not given),.,.,32,-37,1,.
CCCOc1ccc(C(=O)Nc2ccc3c(c2)OCO3)cc1,.,20,68,-7,43*,-7
CCCC(=O)Nc1sc2c(c1C#N)CCCCC2,1,85*,51,3,2,2
Cc1cc(C(=O)CSc2ccccc2)cc(C)c1O,-5,68*,39,-53,12,0
Cn1c(SCC(=O)NCc2cccs2)nnc1-c1cccs1,.,.,3,-9,-4,.
COc1ccc(COc2ccc3c(C)cc(=O)oc3c2)cc1,-9,38,?,-2,7,-3
CCC/C=C1/CCCOC(C(=O)NCc2ccccn2)(C(F)(F)F)C1 (stereo not given),-3,2,0,9,-1,2
CCOC(=O)C(C)N1C(=O)S/C(=C/c2ccc3c(c2)n(C)c(=O)n3C)C1=O (stereo not given),-4,-2,8,11,11,8
CCOc1cc(S(=O)(=O)NC2CCCCCC2)ccc1F,-6,-15,-5,108*,-2,-2
COc1ccc(/C=C(\CC(=O)O)c2nc3ccccc3o2)cc1,12,69*,61,7,5,-2
O=C(c1ccc(-c2ccccc2Cl)s1)N1CCOCC1,.,.,92*,.,10,-5
COc1ccc(-c2coc3cc(OC)cc(OC)c3c2=O)cc1,1,63*,61,7,1,-1
COc1ccc(C(=O)Nc2ccc(C(F)(F)F)n(C)c2=O)cc1,1,.,28,-2,63*,-1
COCCCn1c(SCc2cccc(C(F)(F)F)c2)nc2cc(OC)c(OC)cc2c1=N,-10,-1,.,.,-4,-3
CCOc1cccc2sc(N(CCCN(C)C)C(=O)c3ccc(S(=O)(=O)N4CCc5ccccc5C4)cc3)nc12,18,-4,-20,-1,-1,-3
Cc1cc(C(=O)Nc2ccccc2)oc1C,-9,.,113*,-8,.,-3
COc1ccc(/C=N/Nc2ccccc2C(=O)O)cc1Cn1cc([N+](=O)[O-])cn1,.,48*,13,8,18,-4
CCOC(=O)c1c(C)[nH]c(-c2csc(C)n2)c1C,-3,.,58,-8,6,0
COc1ccc(O)c(-c2cc(-c3ccccc3Cl)[nH]n2)c1,-6,74*,.,-17,13,1
Cc1[nH]c2ccccc2c1Cc1nnc(SCc2ccccc2)o1,-3,6,10,1,-1,-3
SMILES,Vif imaging,esBAF inh,MITF act,PfHsp90 set2,Wnt bcat act,Glyco luc inh
OCC1OC(n2cnc3c(NCc4ccco4)ncnc32)C(O)C1O (stereo not given),54*,.,-62,-51,-1,?
CSCCC(NC(=O)OC(C)(C)C)C(=O)Oc1ccc2c(=O)c(-c3ccc4c(c3)OCCO4)coc2c1 (stereo not given),2,-5,.,.,37*,-16
c1ccc(C(c2ccccc2)c2noc(CN3CCC(c4ccncc4)CC3)n2)cc1,-5,-4,3,.,-2,-3
N#C/C(=C/c1ccc(N2CCCCC2)o1)c1cccc(F)c1,.,74*,46,-33,3,-7
O=C1c2cccnc2-c2ncccc21,-6,-14,7,18,0,1
Cc1ccc(OCC(=O)Nc2ccc3c(c2)OCO3)c(C)c1,-3,.,89*,-17,13,-4
